Where a name gives a salt, the structure may show the parent alone.
tested on: Danio rerio larvae (5 dpf); assay: habituation to 1-s acoustic pulses, difference vs DMSO (percentage points (treated minus DMSO)); higher = more of the behaviour than the DMSO vehicle control; settings: 10 µM; exposure time: 3 h pre-incubation + 3 h imaging
Method in brief: (§1)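 Library drugs were diluted 1000× from DMSO stocks into egg water to reach 10 µM and applied to 5-dpf wild-type zebrafish larvae in 96-well ProxiPlates, 48 larvae per drug. The larvae stayed exposed for 3 h before imaging and for the 3 h of imaging at 28.5 °C. Behaviour scores, given in percentage points, are the treated mean minus the vehicle mean for movement and upper-half location.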

Compound | habituation to 1-s acoustic pulses
CC(C)(C(=O)O)c1ccc(C(O)CCCN2CCC(C(O)(c3ccccc3)c3ccccc3)CC2)cc1 (stereo not given) [Fexofenadine hydrochloride] | 0.783
CCCc1nc(C(C)(C)O)c(C(=O)O)n1Cc1ccc(-c2ccccc2-c2nnn[nH]2)cc1 [Olmesartan] | 3.67
C[C@H](Cc1cc2c(c(C(N)=O)c1)N(CCCO)CC2)NCCOc1ccccc1OCC(F)(F)F [Silodosin] | 7.97
CCOc1nc2cccc(C(=O)O)c2n1Cc1ccc(-c2ccccc2-c2noc(=O)[nH]2)cc1 [Azilsartan] | 6.99
CN/C(=N\CCSCc1nc[nH]c1C)NC#N [Cimetidine] | 5.48
Cc1nnc(C(C)C)n1C1C[C@H]2CC[C@@H](C1)N2CC[C@H](NC(=O)C1CCC(F)(F)CC1)c1ccccc1 (stereo in doubt) [Maraviroc] | 2.48
CN[C@H]1CC[C@@H](c2ccc(Cl)c(Cl)c2)c2ccccc21 [Sertraline hydrochloride] | -2.9
CCN(CC)CCNC(=O)c1c(C)[nH]c(/C=C2\C(=O)Nc3ccc(F)cc32)c1C [Sunitinib malate] | 4.25
CC/C(=C(\c1ccccc1)c1ccc(OCCN(C)C)cc1)c1ccccc1 [Tamoxifen citrate] | -6.99
COCCCOc1cc(C[C@@H](C[C@H](N)[C@@H](O)C[C@H](C(=O)NCC(C)(C)C(N)=O)C(C)C)C(C)C)ccc1OC [Aliskiren hemifumarate] | 7.12

tested on: Danio rerio larvae (5 dpf); assay: excitability to 1-s acoustic pulses, difference vs DMSO (percentage points (treated minus DMSO)); higher = more of the behaviour than the DMSO vehicle control; settings: 10 µM; exposure time: 3 h pre-incubation + 3 h imaging
Method in brief: as §1

Compound | excitability to 1-s acoustic pulses
OC(c1cc(C(F)(F)F)nc2c(C(F)(F)F)cccc12)C1CCCCN1 (stereo not given) [Mefloquine hydrochloride] | 14
C[C@H](Cc1cc2c(c(C(N)=O)c1)N(CCCO)CC2)NCCOc1ccccc1OCC(F)(F)F [Silodosin] | 21.7
O=c1[nH]c(=O)n([C@H]2C[C@H](O)[C@@H](CO)O2)cc1C(F)(F)F [Trifluorothymidine] | 2.88
C=C1[C@H](CO)[C@@H](O)C[C@@H]1n1cnc2c(=O)[nH]c(N)nc21 [Entecavir] | -3.18
Cc1nnc(C(C)C)n1C1C[C@H]2CC[C@@H](C1)N2CC[C@H](NC(=O)C1CCC(F)(F)CC1)c1ccccc1 (stereo in doubt) [Maraviroc] | 8.65
OCCN(CCO)c1nc(N2CCCCC2)c2nc(N(CCO)CCO)nc(N3CCCCC3)c2n1 [Dipyridamole] | -3.05
CC/C(=C(\c1ccccc1)c1ccc(OCCN(C)C)cc1)c1ccccc1 [Tamoxifen citrate] | 4.58
NS(=O)(=O)c1cc2c(cc1Cl)NC(C1CC3C=CC1C3)NS2(=O)=O (stereo not given) [Cyclothiazide] | 0.586
Clc1ccc2nsnc2c1NC1=NCCN1 [Tizanidine hydrochloride] | 3.69
CN1CC2c3ccccc3Oc3ccc(Cl)cc3C2C1 (stereo not given) [Asenapine maleate] | 15

tested on: Danio rerio larvae (5 dpf); assay: optomotor response to red moving lines, difference vs DMSO (percentage points (treated minus DMSO)); higher = more of the behaviour than the DMSO vehicle control; settings: 10 µM; exposure time: 3 h pre-incubation + 3 h imaging
Method in brief: as §1

Compound | optomotor response to red moving lines
CN(C)CCc1c[nH]c2ccc(Cn3cncn3)cc12 [Rizatriptan benzoate] | 14.6
CC(C)(C(=O)O)c1ccc(C(O)CCCN2CCC(C(O)(c3ccccc3)c3ccccc3)CC2)cc1 (stereo not given) [Fexofenadine hydrochloride] | 3.62
O=c1[nH]c(=O)n([C@H]2C[C@H](O)[C@@H](CO)O2)cc1C(F)(F)F [Trifluorothymidine] | 9.66
CN/C(=N\CCSCc1nc[nH]c1C)NC#N [Cimetidine] | 5.88
Cc1nnc(C(C)C)n1C1C[C@H]2CC[C@@H](C1)N2CC[C@H](NC(=O)C1CCC(F)(F)CC1)c1ccccc1 (stereo in doubt) [Maraviroc] | -6.34
CCCc1nn(C)c2c(=O)[nH]c(-c3cc(S(=O)(=O)N4CCN(C)CC4)ccc3OCC)nc12 [Sildenafil citrate] | -6
O=C(Nc1c(Cl)cncc1Cl)c1ccc(OC(F)F)c(OCC2CC2)c1 [Roflumilast] | 0.247
Cc1nc(-c2ccc(OCC(C)C)c(C#N)c2)sc1C(=O)O [Febuxostat] | -1.5
Nc1nc(F)nc2c1ncn2[C@@H]1O[C@H](CO)[C@@H](O)[C@@H]1O [Fludarabine] | -10.8
Nc1ccn([C@@H]2O[C@H](CO)[C@@H](O)C2(F)F)c(=O)n1 [Gemcitabine hydrochloride] | 12.3
COc1ccc(-c2ccc3cc(C(=O)O)ccc3c2)cc1C12CC3CC(CC(C3)C1)C2 [Adapalene] | -12.7
CC/C(=C(\c1ccccc1)c1ccc(OCCN(C)C)cc1)c1ccccc1 [Tamoxifen citrate] | -11
Clc1ccc2nsnc2c1NC1=NCCN1 [Tizanidine hydrochloride] | 18.1

tested on: Danio rerio larvae (5 dpf); assay: activity during period 15 (no stimuli), difference vs DMSO (percentage points (treated minus DMSO)); higher = more of the behaviour than the DMSO vehicle control; settings: 10 µM; exposure time: 3 h pre-incubation + 3 h imaging
Method in brief: as §1

Compound | activity during period 15
Cc1cccc(CN2CCN(C(c3ccccc3)c3ccc(Cl)cc3)CC2)c1 (stereo not given) [Meclizine dihydrochloride] | 8.13
COc1cc2nc(N3CCN(C(=O)C4COc5ccccc5O4)CC3)nc(N)c2cc1OC (stereo not given) [Doxazosin mesylate] | -7.81
COc1cc(N)c(Cl)cc1C(=O)NC1CCN(CCCOc2ccc(F)cc2)CC1OC (stereo not given) [Cisapride] | -0.757
CC(C)(C(=O)O)c1ccc(C(O)CCCN2CCC(C(O)(c3ccccc3)c3ccccc3)CC2)cc1 (stereo not given) [Fexofenadine hydrochloride] | 1.68
CCCc1nc(C(C)(C)O)c(C(=O)O)n1Cc1ccc(-c2ccccc2-c2nnn[nH]2)cc1 [Olmesartan] | 4.45
Cc1ccc(O)c([C@H](CCN(C(C)C)C(C)C)c2ccccc2)c1 [Tolterodine L-tartrate] | 13.9
CCOc1nc2cccc(C(=O)O)c2n1Cc1ccc(-c2ccccc2-c2noc(=O)[nH]2)cc1 [Azilsartan] | 3.86
CCc1nc(N)nc(N)c1-c1ccc(Cl)cc1 [Pyrimethamine] | -4.35
OCCN(CCO)c1nc(N2CCCCC2)c2nc(N(CCO)CCO)nc(N3CCCCC3)c2n1 [Dipyridamole] | -5.46
Nc1ccn([C@@H]2O[C@H](CO)[C@@H](O)C2(F)F)c(=O)n1 [Gemcitabine hydrochloride] | -1.53
COc1ccc(-c2ccc3cc(C(=O)O)ccc3c2)cc1C12CC3CC(CC(C3)C1)C2 [Adapalene] | -3.39
COCCCOc1cc(C[C@@H](C[C@H](N)[C@@H](O)C[C@H](C(=O)NCC(C)(C)C(N)=O)C(C)C)C(C)C)ccc1OC [Aliskiren hemifumarate] | -3.61
